From PubChem
Shown are actives, neighbours in structure and some others; about 21% of the full set was active somewhere.
NS1 function inh: qHTS Assay for Inhibitors of Influenza NS1 Protein Function; Potency, µM (highest dose often 46.1 µM); 0.4% of 270,000 active; AID 2326, 2010; calls by dose curve; also: actives are rising curves; nearly all actives have a fitted effect of over 50% in size
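Read-out: OD600 growth recovery of NS1-expressing budding yeast. Cells grown overnight at 30C in -URA glucose medium, washed, resuspended and diluted 1:100 in 2% galactose assay medium, pH 6.0. Same strain lacking NS1 served as positive control.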
CHX counter: Cycloheximide Counterscreen for Small Molecule Inhibitors of Shiga Toxin | cell reporter, cycloheximide protein synthesis inhibition counterscreen | AID 2314, 2010 | 12% of 300,000 active | max response, %; in the data active = max response mostly above about 13%, no sharp cut-off; inactive = mostly below about 14%; also: read at 38.3 µM for the half of the compounds with a filed dose
Pf growth 48h: Primary qHTS for delayed death inhibitors of the malarial parasite plastid, 48 hour incubation | P. falciparum luciferase growth in erythrocytes, 48 h | Potency, µM (doses to about 28.7 µM), usual class: inhibitors | 5.9% of 310,000 active | AID 504832, 2011
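Luciferase-expressing parasites in RBCs, 2% Hct / 0.1% parasitemia final; RPMI 1640 + 0.5% Albumax; 37 C, 5% CO2, one generation; luminescence read-out, lower signal = inhibition.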
Pf growth 96h: Primary qHTS for delayed death inhibitors of the malarial parasite plastid, 96 hour incubation. 6.9% of 320,000 active. Potency, µM (series often up to 28.7 µM), most hits filed as inhibitors. P. falciparum luciferase reporter growth, 96 h. AID 504834, 2011
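Delayed-death screen, second-generation endpoint: infected erythrocytes, 2% hematocrit, 0.05% parasitemia final; 96 hours at 37 C, 5% CO2; luciferase detection reagent; luminescence decrease equals reduced growth.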
Shiga inhibitor: A qHTS for Small Molecule Inhibitors of Shiga Toxin | 9.2% of 290,000 active | AID 2315, 2010 | inhibition, % at 38.7 µM | Vero cells, Shiga toxin protein synthesis inhibition reporter; in the data active = inhibition mostly above about 28%, no sharp cut-off; inactive = mostly below about 43%
Of the large screens only hits and unclear results are named; the others gave an inactive call. Unless noted, calls follow the shape of the dose curve; as a rule, active = well fitted inhibition curve with a large enough effect; inconclusive = small, poorly fitted or top-dose-only effect, or another doubt; inactive = no such curve, though single readings can be large or run the other way.

Cc1cc(NC(=S)N(Cc2ccc(Br)cc2)Cc2ccc(C(=O)O)cc2)ccc1Cl	none (no result: NS1 function inh)
Cc1ccc(S(=O)(=O)N2CCC(C(=O)Nc3nnc(-c4ccco4)s3)CC2)cc1	Pf growth 48h inconclusive
Cc1ccc(-c2cc(C(=O)Nc3c(C)n(C)n(-c4ccccc4)c3=O)[nH]n2)c(O)c1C	none
O=C(Nc1cc(-c2ccccc2)cs1)c1ccco1	Pf growth 48h inconclusive, Pf growth 96h 2.3µM (no result: NS1 function inh, CHX counter, Shiga inhibitor)
COc1cccc(C(=O)Nc2ccc(NC(=O)Cc3ccccc3)cc2)c1	none
CCOc1ncccc1C(=O)OCc1ccc(Cl)cc1	none
CCOc1ccc2nc(N3CCOCC3)nc(C)c2c1	CHX counter 53, Shiga inhibitor 99
CSc1nc(SCC(=O)NCc2ccco2)c2c3c(sc2n1)COC(C)(C)C3	Pf growth 48h inconclusive
COc1ccc2c(Cl)c(C(=O)NN)sc2c1	Pf growth 96h inconclusive
Cc1ccnn1CCC(=O)N1CCCC(Nc2ccc(F)c(F)c2)C1 (configuration not stated)	NS1 function inh inconclusive, Pf growth 96h 12µM
CCOC(=O)Cn1c(=NC(=O)CC)sc2c(C)cc(C)cc21	Pf growth 48h inconclusive
CC(C)NC(=O)CN1C(=O)CSc2ccc(S(=O)(=O)N3CCCC3)cc21	Pf growth 96h inconclusive
Cc1sc2nc(CN3CCN(c4ccc(O)cc4)CC3)[nH]c(=O)c2c1C	Pf growth 48h inconclusive, Pf growth 96h 12µM
S=C(NC1CCCCC1)c1ccc2c(c1)OCO2	CHX counter 22, Shiga inhibitor 66
CCOC(=O)Nc1nnc(/C=C/c2ccc(OC)cc2)s1	CHX counter 24
Cc1cccc(CSc2nc3c(c(-c4cccs4)c2C#N)CN(C)CC3)c1	Pf growth 48h inconclusive, Pf growth 96h inconclusive
Cc1ccc(NC(=O)NNC(=O)c2cc3ccccc3cc2O)cc1C	none
Cc1ccc(/C=N/NC(=O)c2ccc(-c3ccccc3)cc2)o1	Pf growth 48h inconclusive, Pf growth 96h inconclusive
COc1cc2c(-c3ccc4[nH]ccc4c3)c(-c3ccc(C#N)cc3)oc(=O)c2cc1OC	Pf growth 48h inconclusive, Pf growth 96h 4.7µM (no result: NS1 function inh, CHX counter, Shiga inhibitor)
[O-][n+]1c2ccc3nonc3c2nn1-c1ccccc1Cl	none
Cc1ccc(C(O)CSc2nnc(-c3ccc4ccccc4c3)n2C)cc1 (configuration not stated)	none
COc1ccc(/C=C/c2ccncc2)c2ccccc12	Pf growth 48h inconclusive, Pf growth 96h inconclusive
CSC1=NSC2=NC(=O)/C(=C/c3coc4ccccc4c3=O)C(=N)N12	Shiga inhibitor 47.5
Cc1ccc(-c2nnc(-c3cccnc3)o2)cc1	CHX counter 36, Shiga inhibitor 81
Cc1cc(OCC(=O)N2CCOCC2)c(C(C)C)cc1Cl	none (no result: Pf growth 96h)
O=C(COc1ccc(Cl)cc1)Nc1nnc(-c2ccco2)o1	Pf growth 96h inconclusive (no result: NS1 function inh)
Cn1ccc(C(=O)OCC(=O)c2ccccc2)n1	CHX counter 17
COc1ccc(-n2c(C)nc3c(cnn3-c3ccc(C)c(C)c3)c2=O)cc1	Pf growth 96h 10µM (no result: Pf growth 48h)
CCOC(=O)C(CC)Sc1nnc(COc2ccc(C)cc2)n1-c1ccccc1 (configuration not stated)	Pf growth 48h 13.1µM, Pf growth 96h inconclusive
COc1ccc(CN(Cc2ccc(OC)cc2)S(=O)(=O)c2ccc(-n3cnnn3)c(C)c2)cc1	Pf growth 48h inconclusive, Pf growth 96h 13µM
CC(C)C(=O)Nc1ccc(NC(=S)NC(=O)c2ccccc2F)cc1	CHX counter 15, Pf growth 96h inconclusive
CCN(CC)CCC(=O)N1c2ccccc2Sc2ccc(C(F)(F)F)cc21	none (no result: NS1 function inh, CHX counter, Shiga inhibitor)
CCOC(=O)C1=C(C)OC(N)=C(C#N)C1c1ccsc1 (configuration not stated)	none
FC(F)(F)c1cccc(N2CCN(C(=S)NC3CCCCC3)CC2)c1	none
Nc1ccccc1N=c1ssnc1Cl	Pf growth 48h inconclusive, Shiga inhibitor 55 (no result: NS1 function inh)
